Several values for one entry are separate records, joined by “and”; a condition that tells them apart may be missing. Identical values can stand only once. About 83,000 compounds went through this panel and 20% of them were active in at least one assay; those are over-represented in the sample as a whole.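 Growth was measured after 48 h exposure to one concentration of compound in 96-well plates. Values under 10 count as active.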 Unmarked numbers belong to inactive results. Activity calls are given as the source filed them.
Each molecule was assayed on MDA-MB-468 breast (assay: NCI-60 one-dose screen, 48 h (100 = growth as untreated, 0 = no growth, -100 = all killed)). Details: 10 µM unless noted.

Row | Compound | growth
1 | N#Cc1cccc(NC(=O)c2cc(-c3ccc(F)cc3F)ccc2O)c1 | -4.46% (active) and -3.84% (active)
2 | CC(C)(C)n1cc(-c2ccnc(NCCNS(=O)(=O)c3ccc(C(F)(F)F)cc3)c2)c(-c2ccccc2)n1 | 89.1%
3 | O=C1NC(=Nc2ccc(O)cc2)S/C1=C\c1cccc(Cl)c1 | 44.5%

— PubChem BioAssay (NCI)
